# Assay results taken from PubChem BioAssay AID602229 (The Scripps Research Institute Molecular Screening Center, 2012).
# The campaign covered roughly 360,000 compounds. About 1,300 (0.36%) were called active. The entries come from a sample that favours actives as a whole. Unmarked numbers belong to inactive results.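 The calls were made as follows: active = inhibition above the mean of all tested compounds plus 3 SD (cut at about 70% in these data); inactive = the rest.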
# Biological target: Photoreceptor-specific nuclear receptor (Homo sapiens) (UniProt Q9Y5X4)
# Test: NR2E3 agonists in two-hybrid cells, primary screen, cell-based, luminescence, CHO-S, Gal4-NCOR/VP16-NR2E3 (AID 602229);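 also: 0% = DMSO with NR2E3 transfected cells and 100% = cells lacking NR2E3 construct; higher means lower luciferase signal from less NR2E3 corepressor binding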
# Conditions: luciferase, at 3.98 µM, active compounds read high
# Photoreceptor-specific nuclear receptor (Homo sapiens), sequence (Q9Y5X4 whole entry, looked up, the tested form may be a part): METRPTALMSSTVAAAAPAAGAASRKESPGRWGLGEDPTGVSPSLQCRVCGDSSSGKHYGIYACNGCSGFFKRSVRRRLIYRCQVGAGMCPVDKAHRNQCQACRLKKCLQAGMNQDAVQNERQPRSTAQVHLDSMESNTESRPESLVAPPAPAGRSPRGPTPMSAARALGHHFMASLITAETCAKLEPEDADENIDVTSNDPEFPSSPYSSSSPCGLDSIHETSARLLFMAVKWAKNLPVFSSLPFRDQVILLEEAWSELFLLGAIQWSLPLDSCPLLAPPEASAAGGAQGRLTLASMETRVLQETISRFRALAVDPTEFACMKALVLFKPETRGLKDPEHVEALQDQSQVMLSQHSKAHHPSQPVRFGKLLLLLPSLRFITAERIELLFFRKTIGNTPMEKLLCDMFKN
row,SMILES,inhibition of corepressor binding
1,CN(Cc1cn(Cc2ccc(C(F)(F)F)cc2)nn1)C1CN(Cc2cn(Cc3ccc(C(F)(F)F)cc3)nn2)S(=O)(=O)C1 (centres undefined),86% (active)
2,O=C(NNS(=O)(=O)Cc1ccccc1)c1ccc([N+](=O)[O-])cc1,0.72%
3,Cc1noc(C)c1S(=O)(=O)Nc1cc(C(F)(F)F)ccc1N1CCOCC1,4.86%
4,CNC(=O)C1CCN(S(=O)(=O)c2c(C)noc2/C=C/c2cccc(C)c2)CC1,-10.5%
5,NC(=O)C1CCN(CC(O)CSc2ccc(F)cc2)CC1 (centres undefined),-11.6%
6,COC(=O)c1sccc1NC(=O)CSc1ccccc1NS(=O)(=O)c1cc(Cl)ccc1Cl,89.8% (active)
7,COc1cccc(CNc2nc(NCc3cccs3)nc3ccsc23)c1,88.5% (active)
8,Cc1nc(CNS(=O)(=O)c2ccc(Oc3ccccc3)cc2)cs1,92.4% (active)
9,COc1cc(C(=O)NCc2ccc(-n3cccc3)cc2)cc(OC)c1OC,11.4%
10,CCCc1nc2sc3c(c2c(=O)n1NC(=O)CCCl)CCCC3,2.18%
11,Cc1c(NC(=S)NCc2ccc(F)cc2)cccc1[N+](=O)[O-],-17.5%
12,CC(C)OC(=O)c1ccc(NCc2cc(O)ccc2O)cc1Cl,-8.58%
13,CCC(C)N1C(=O)S/C(=C/c2ccc(Sc3nc4ccccc4[nH]3)o2)C1=O (centres undefined),78.5% (active)
14,O=C(COc1ncnc2ccccc12)NC(=O)NCc1ccccc1,9.2%
15,CCc1cccc(NC(=O)C2CCCN(S(=O)(=O)c3ccc4[nH]c(=O)ccc4c3)C2)c1 (centres undefined),-18.2%
16,O=C(Nc1cc(-c2ccccc2)nn1-c1ccccc1F)c1ccc([N+](=O)[O-])cc1,7.55%
17,COc1cc(OC)cc(C2=Cc3ccccc3C(CC(=O)c3ccco3)N2c2ccc(-c3cnc(OC)nc3)cc2)c1 (centres undefined),-30.9%
18,COc1cc(NC(=O)c2ccccc2NS(=O)(=O)c2ccc(Cl)s2)cc(OC)c1,97.8% (active)
19,CCNC(=O)CCc1nc(-c2ccc(C(C)(C)C)cc2)no1,75.3% (active)
20,CCOC(=O)C(CO)NC(=O)C1(NC(C)=O)CCCC1 (centres undefined),-34.7%
21,CC(C)(C)Nc1nc(-c2ccccn2)nc2ccccc12,98.8% (active)
22,CCN(CC)S(=O)(=O)c1ccc(N(C)CCc2ccc(OC)c(OC)c2)nc1,14.8%
23,NC(=S)c1ccc(C(N)=S)o1,-5.1%

row,SMILES,inhibition of corepressor binding
1,COc1cccc(N2CCN(C(=O)C3CCCN(S(=O)(=O)c4cnc[nH]4)C3)CC2)c1 (centres undefined),-11%
2,O=C(CN1CCSCC1)N/N=C/c1ccc(F)cc1F,-6.92%
3,Cc1cc2oc(=O)cc(CN(C)Cc3ccc(OC(F)F)cc3)c2cc1Cl,-26%
4,O=C(C1CCN(S(=O)(=O)c2ccc(Br)s2)CC1)N1CCN(c2ccccc2)CC1,-1.63%
5,CCn1c(CNC(=O)c2cc(OC)c(OC)c(OC)c2)cc2cc(C)ccc21,89.3% (active)
6,CN(C)c1ccc(NC(=O)CSc2n[nH]c(-c3ccco3)n2)cc1,-21.3%
7,OCCCNc1nccc(-c2cc(Nc3cccc(Cl)c3)ncn2)n1,101% (active)
8,CCCn1nnnc1NCc1ccc(CC)cc1,8.66%
9,CC(=O)N1CCCc2cc(S(=O)(=O)N3CCCC(C(=O)N4CCN(c5cccc(Cl)c5)CC4)C3)ccc21 (centres undefined),97.5% (active)
10,O=C(Nn1cnnc1)c1cc(Cl)ccc1Cl,-4.56%
11,N#Cc1ccc(COC(=O)Cn2nnc(-c3ccccc3)n2)cc1,19.6%
12,Cc1ccc(NC(=S)N(CCN(C)C)Cc2cccs2)cc1C,-15.7%
13,CCOC(=O)C1=C(CNC2CCCCC2)NC(=O)NC1c1cc(C)ccc1C (centres undefined),-26.1%
14,COc1ccc(OC)c(Nc2nc3ccccc3n3cnnc23)c1,19.4%
15,COc1ccc(CCNC(=O)CSCc2ccc(Br)cc2)cc1OC,-15%
16,CC(=O)N1CCN(C(=O)c2cccc(S(=O)(=O)Nc3ccc(C)cc3)c2)CC1,-16.4%
17,CCN(C(=O)CSc1nnnn1-c1ccc(OC)cc1)C1CCS(=O)(=O)C1 (centres undefined),-16.1%
18,CC1=C(C(=O)NC2CC(C)(C)Cc3c2cnn3-c2ccc(C)cc2)OCCO1 (centres undefined),-12.3%
19,COc1ccc(-n2nc(C(=O)Nc3cc(OC)c(OC)c(OC)c3)c3ccccc3c2=O)c(OC)c1,-8.33%
20,Nc1[nH]c(C(=O)c2ccccc2)c(-c2ccncc2)c1C(=O)NCc1cccc2ccccc12,3.22%
21,CCN1C(=O)/C(=C\N2CCOCC2)SC1=S,-3.91%
22,Cc1nc2c(OCc3ccc(Cl)cc3)cccn2c1N(C)Cc1cccs1,-14.4%
23,S=C(NN=Cc1ccccn1)Nc1ccccn1,52.5%

row,SMILES,inhibition of corepressor binding
1,Cc1cc(C)n(CCC(=O)N2CCN(S(=O)(=O)c3ccc(C)c(C)c3)CC2)n1,3.36%
2,Cc1ccc(S(=O)(=O)N2CCN(C(=O)COC(=O)CNC(=O)c3ccc(C(C)(C)C)cc3)CC2)c(C)c1,1.29%
3,COc1ccc(CNc2ncnc3ccccc23)cc1,96.1% (active)
4,Cc1ccc(OCc2nnc(SC3CCc4ccccc4C3=O)n2C)cc1 (centres undefined),-9.34%
5,Cc1[nH]n(-c2cccc(Cl)c2)c(=O)c1-c1ccc(Cl)cc1,85% (active)
6,C=C(Br)CN1CCN(CC(=C)Br)CC1,-7.79%
7,C=CCn1c(SCC(=O)c2ccc(Br)cc2)nnc1C(C)NC(=O)Cc1ccc(OC)cc1 (centres undefined),22.7%
8,Cc1ccc(S(=O)(=O)N2CCCC(C(=O)N3CCN(C)CC3)C2)cc1 (centres undefined),-11.8%
9,CCOCCCNC(=O)C(=O)NCCCOCC,8.99%
10,CC(=O)Nc1ccc(S(=O)(=O)NNC(=O)CCc2ccccc2)cc1,-9.18%
11,CCCCCCCCCCCCC(NC(C)=O)(C(=O)OCC)C(=O)OCC,34.1%
12,COc1cc(CCC(=O)Nc2ccncc2Cl)cc(OC)c1OC,-4.52%
13,N#C[C@]1(S(=O)(=O)c2ccccc2)C[C@@H]2ON=C(c3cccc(Br)c3)[C@@H]2C1,77.6% (active)
14,Cc1ccsc1C(=O)OCC(=O)c1cc(C)n(CC2CCCO2)c1C (centres undefined),89.5% (active)
15,O=C(C1CCCO1)N(Cc1ccccc1)c1ccccc1 (centres undefined),-3.43%
16,CCOC(=O)c1cnc2ccc(F)cc2c1Nc1ccc2c(c1)OCCO2,-13.2%
17,CC(C)c1ccc(S(=O)(=O)N2CCN(C(C)C(=O)NC3CCCC3)CC2)cc1 (centres undefined),-5.61%
18,CCCCC(NS(=O)(=O)c1ccc(C)cc1)C(=O)Oc1ccc2c3c(c(=O)oc2c1)CCC3 (centres undefined),-22.6%
19,COc1ccc(S(=O)(=O)N2CCCC2)c(C)c1C,-29.4%
20,CCOc1ccc(S(=O)(=O)N2CCCCCC2)c2ccccc12,75.7% (active)
21,CCOC(=O)N1CCN(C(=O)C2CCCN(c3ncnc4c3sc3cccc(F)c34)C2)CC1 (centres undefined),-2.23%
22,COc1cc(OC)cc(C(=O)NC(=S)N2CCN(c3ccc(C(F)(F)F)cc3[N+](=O)[O-])CC2)c1,-27.8%
23,Cc1nnc(SCC(=O)Nc2ncc3c(n2)CC(C)(C)CC3=O)s1,-5.27%

row,SMILES,inhibition of corepressor binding
1,COc1ccc(Nc2ncnc3ccc(Br)cc23)c(OC)c1,85.3% (active)
2,C=CCC1(CC=C)CCCN1C(=O)c1cc(COc2ccc(-n3cncn3)cc2)on1,106% (active)
3,C/C(=N/NC(=S)Nc1ccccc1)c1ccc2c(c1)OCO2,-32%
4,CC1(C(=O)NS(=O)(=O)c2ccc(Cl)cc2)CCN1C(=O)CC1CCCC1 (centres undefined),9.74%
5,CCOc1ccc(-c2noc(CCC(=O)NC3CCCC3)n2)cc1OC,4.53%
6,O=C(Nc1nnc(-c2ccc(Cl)cc2)o1)c1ccccc1Br,-48%
7,Cc1cc(C(=O)NC2CC(C)(C)Cc3c2cnn3-c2ccccc2)n[nH]1 (centres undefined),-26.5%
8,Fc1cccc(CSc2nnc3ccc(-c4ccncc4)nn23)c1,6.42%
9,N#Cc1cccc(CSc2nnc(CCCO)n2-c2ccccc2)c1,1.83%
10,COC(=O)c1scc(C)c1NC(=O)CSc1ccc(Cl)cc1,2.57%
11,COCCCn1cc(CN2CC(N(C)C)CS2(=O)=O)nn1 (centres undefined),20.1%
12,Cc1ccsc1CNn1cnnc1SCc1ccccc1F,1.17%
13,CCOC(=O)N1CCN(S(=O)(=O)c2cc(Br)cc3c2N(C(=O)C2CC2)CC3)CC1,-15.4%
14,COc1ccc(NC(=O)/C(Cl)=C(/Cl)S(=O)Cc2ccc(C)cc2)cn1 (centres undefined),84.1% (active)
15,O=C(NCc1ccc(F)cc1F)[C@@H]1CCCN1C(=O)[C@@H]1CCCN1C(=O)c1cccc(Cl)c1,4.78%
16,CCCC(=O)N1CCC1(C)C(=O)Nc1ccc(-n2cncn2)cc1 (centres undefined),1.35%
17,CC[C@]1(c2ccccc2OC)C(=O)N(C(=O)OC)N1C(=O)OC,14.9%
18,Cc1c(C(=O)N(Cc2ccccc2)Cc2cccnc2)cnn1-c1ccc(F)cc1,0.5%
19,CCc1nnc(NC(=O)CSc2nc3c(c(=O)n2-c2ccccc2OC)SCC3)s1,-5.3%
20,COc1ccc(S(=O)(=O)Nc2ccc3oc(C)c(C(C)=O)c3c2)cc1,60.2%
